# Source: PMC4552634, “A New Set of Chemical Starting Points with Plasmodium falciparum Transmission-Blocking Potential for Antimalarial Drug Discovery” (PLoS ONE, 2015)
# In all, about 13,000 compounds went through this assay and about 3,200 (25%) showed an effect of 50% or more. This is one part of the list.
# Tested on: P. falciparum stage V gametocytes
# Design: BacTiter-Glo ATP luminescence viability of purified stage V gametocytes in 384-well plates, per cent inhibition versus DMSO
# Settings: 48 h, 5 µM; inhibitor
row,SMILES,% Inhibition
1,Cc1cc(NC(=O)Nc2ccc(Cl)cc2F)c2ccccc2n1 [TCMDC-134658],-34.71%
2,CC(=O)Oc1c(C2CCN(CCCCNC(=O)c3ccc(-c4ccc(C#N)cc4)cc3)CC2)ccc2c1CCCC2 [TCMDC-138650],-28.73%
3,O=C(NC1CC1)c1ccc(N2CCC(Cc3ccccc3)CC2)nc1 [TCMDC-134591],24.62%
4,COc1cc2c(OC)cccc2cc1CNCCCCCCNCc1cc2cccc(OC)c2cc1OC [TCMDC-137945],1.634%
5,NC(=O)c1cccc(C(=O)Nc2cccc(-c3ccc(-c4nc5ccccc5[nH]4)s3)c2)c1 [TCMDC-132195],9.45%
6,CCCCOc1c(CCC)cc(Cc2cnc(N)nc2N)cc1CCC [TCMDC-137692],-41.23%
7,CC(C)CNCc1ccc(-c2cccc(-c3nc4ccccc4[nH]3)c2)cc1 [TCMDC-132547],59.79%
8,O=C(NCCN1CCOCC1)c1csc(C2CCCN(C(=O)c3ccc(O)c(-c4cc(Cl)cc(Cl)c4)c3)C2)n1 (centres unmarked) [TCMDC-140155],11.07%
9,CNCCNCc1ccc(-c2cccc(-c3nc4ccc(F)cc4[nH]3)c2)cc1 [TCMDC-132836],79.45%
10,CC(=O)NCCCCC1NC2(C(=O)N(Cc3ccc(C(C)(C)C)cc3)c3ccccc32)C2C(=O)N(C3CCCCC3)C(=O)C12 (centres unmarked) [TCMDC-139771],5.053%
11,CCN(CC)CCOc1ccc(C(O)(C#CC(O)(c2ccccc2)c2ccc(OCCN(CC)CC)cc2)c2ccccc2)cc1 (stereo not drawn) [TCMDC-137197],109.6%
12,O=C(Nc1cccc(-c2ccc(-c3nc4cc(C(F)(F)F)ccc4[nH]3)s2)c1)c1cccnc1 [TCMDC-136922],0.1958%
13,CC(=O)c1ccc(-c2cccc3c(CC(=O)Nc4ccc5nccc(N6CCN(C)CC6)c5c4)cccc23)cc1 [TCMDC-139271],-10.77%
14,CC[C@H](N=C(Nc1ccc(-c2ccccc2)cc1)Nc1ccc(C#N)cc1O)c1ccccc1 [TCMDC-140209],-62.75%
15,Cc1cc(N/N=C/c2ccccc2[N+](=O)[O-])c2ccccc2n1 [TCMDC-123978],-75.07%
16,Cc1ccc(-c2ccc(Cl)cc2Oc2cnc(N)nc2N)o1 [TCMDC-132599],4.58%
17,CN(C)c1ccc2c(c1)Sc1cc(N(C)C)ccc1N2C(=O)c1cccc(C(=O)O)c1 [TCMDC-124169],30.57%
18,CC[C@H](C)[C@@H](C(=O)N1CCOCC1)N1CC[C@H](NS(=O)(=O)CC(C)(C)c2ccc(Cl)cc2)C1=O [TCMDC-138910],-4.326%
19,O=C(Nc1cccc(-c2cccc(-c3ccc(F)cc3)n2)c1)c1ccc([N+](=O)[O-])o1 [TCMDC-124807],101.6%
20,COc1ccc(Nc2nc(N3CCCC3)c3ccccc3n2)cc1.Cl [TCMDC-124381],-67.29%
21,O=C1C(c2ccccc2)=C(Nc2ccc(Cl)cc2)c2ccccc21 [TCMDC-125493],32.25%
22,O=C(NCc1ccccc1)NC(CCCN1CCC(Oc2cccc(Cl)c2)CC1)c1ccc(Cl)c(Cl)c1 (centres unmarked) [TCMDC-141903],-17.97%
23,Cn1cnc2nc(NCCc3ccccc3)nc(NCc3cccc4ccccc34)c21 [TCMDC-131862],52.06%
24,CCc1c(CCNCCCCCCNCCc2ccc(OC)cc2)ccc(OC)c1OC [TCMDC-132050],110.1%

row,SMILES,% Inhibition
1,COc1ccc(CNC(=O)c2cc3c(=O)n4ccccc4nc3n(CCc3ccccc3)c2=N)cc1 [TCMDC-124474],-41.5%
2,CC(C)[C@H](NC(=O)c1ccc(O)c(-c2ccc(Cl)c(Cl)c2)c1)C(=O)NCCN(C)C [TCMDC-140863],10.43%
3,CCn1cc(C=C2Oc3c(ccc(O)c3CN3CCCCC3C)C2=O)c2ccccc21 (centres unmarked) [TCMDC-124886],27.57%
4,O=C(Nc1ccc(Cl)cc1)c1cccc(S(=O)(=O)NC2CCN(CC3CCCCC3)CC2)c1 [TCMDC-132807],80.59%
5,O=C(/C=C/c1ccc(Cl)c(Cl)c1)NCC1CCC(CN2CCC(c3c[nH]c4ccccc34)CC2)CC1 (centres unmarked) [TCMDC-139484],1.039%
6,CCCn1cnc2cc(C(=O)Nc3ccc(-c4cccc(CN(C)C)c4)cc3)ccc2c1=O [TCMDC-132363],8.061%
7,COc1ccc(S(=O)(=O)N(CC(=O)NN=C(C)c2cccs2)c2cc(C)cc(C)c2)cc1OC [TCMDC-125737],0.7472%
8,C=C(NC(=O)c1cc(C)cc(C)c1)C(=O)OC [TCMDC-131725],5.196%
9,COc1cccc([C@@H](CC(=O)Nc2cc(C(F)(F)F)ccc2OC)Nc2ccc(C#N)c3ccccc23)c1 [TCMDC-132309],11.85%
10,Cc1cccc2nc(C(=O)Nc3nc(CN4CCC(C)CC4)cs3)cn12 [TCMDC-125340],11.88%
11,O=C(Nc1cccc(C(F)(F)F)c1)c1cc([N+](=O)[O-])cc2cn[nH]c12 [TCMDC-125395],7.696%
12,O=C(NCc1cccs1)[C@H](Cc1ccccc1)Nc1ccnc(NCCc2ccc(F)cc2)n1 [TCMDC-134825],42.49%
13,CNC(=O)/C=C/c1cc(NC(=O)Nc2ccnc3c(Br)cccc23)ccc1OC [TCMDC-140331],7.673%
14,O=C(CCOc1ccccc1)NCC1CCCO1 (centres unmarked) [TCMDC-123513],13.36%
15,COC(=O)c1ccc2c(c1)nc(Nc1cccc(F)c1)n2CC(O)c1ccccn1 (stereo not drawn) [TCMDC-138586],-5.24%
16,CCOC(=O)c1ccc(NC(=O)NC2CCN(CCCCCNC(=O)/C=C/c3ccc(Cl)c(Cl)c3)C2)cc1 (centres unmarked) [TCMDC-139526],12.95%
17,COc1ccc(NC(=O)CCNc2cc(C)nc(NCc3cccc(C)c3)n2)cc1 [TCMDC-134883],59.29%
18,O=C(/C=C/c1ccc(Cl)c(Cl)c1)NCCCCCN1CCCN(C(=O)Nc2ccc(Cl)c(Cl)c2)CC1 [TCMDC-135759],-47.93%
19,CC(C)(C)c1ccc(NC(=O)c2ccc(CN3CCCN(Cc4ccsc4)CC3)cc2)cc1 [TCMDC-136445],-5.74%
20,Cc1cc(-c2nc3cncc(-c4cccc(CN5CCCC5Cc5cccnc5)c4)c3n2C)nn1C (centres unmarked) [TCMDC-135046],-7.326%
21,COc1cc(Nc2ccnc3cc(-c4nccs4)ccc23)ccc1OCCCc1nc2ccccc2[nH]1 [TCMDC-138339],-6.497%
22,Cc1cc(N[C@@H](CC(C)C)C(=O)Nc2ccccc2)nc(NCc2ccccc2C)n1 [TCMDC-134912],-40.4%
23,CN1CCC(NCc2ccc(-c3ccc(S(=O)(=O)NC4CCC4)s3)cc2)CC1 [TCMDC-132232],57.53%
24,O=c1ccc2ccc(F)cc2n1CCN1CCC(NCc2ccc(-c3ccccn3)s2)CC1 [TCMDC-135133],2.874%

row,SMILES,% Inhibition
1,COc1cc(CNC[C@@H](O)[C@H](Cc2ccccc2)NC(=O)c2cc(C3CCCC3)cc(N3CCCC3=O)c2)cc(OC)c1 [TCMDC-134558],-9.273%
2,Oc1ccc(CCNc2nc(NCCCOc3ccccc3-c3ccncc3)nc(N3CCNCC3)n2)cc1 [TCMDC-134138],16.05%
3,CN(C)c1cc(NC(=O)Nc2ccccc2)c2ccccc2n1 [TCMDC-123521],30.25%
4,Cc1nnc2c(NC(=O)NC3CCCC3)cc3cc(-c4ccc(CN5CCN(C)CC5)cc4)ccc3n12 [TCMDC-136717],93.03%
5,COc1ccc(-c2cc3nc4c(c(NCCCn5ccnc5)n3n2)CCCC4)cc1 [TCMDC-124389],-21.29%
6,c1cncc(CCNCc2ccc(-c3ccc(CNC4Cc5ccccc5C4)cc3)cc2)c1 [TCMDC-141458],22.23%
7,COc1ccc(C2(CNCC(O)c3cccc([N+](=O)[O-])c3)CCCC2)cc1OC (centres unmarked) [TCMDC-123699],30.43%
8,NC1CCCN(Cc2cccc(-c3ccc(-c4nc5ccc(C(F)(F)F)cc5[nH]4)cc3)c2)C1 (stereo not drawn) [TCMDC-133839],50.43%
9,Cc1cc(NC(=O)NCCN2CCC(NS(=O)(=O)c3cccc(Br)c3)C2)c2ccccc2n1 (stereo not drawn) [TCMDC-136138],15.89%
10,Cc1c(CCC#N)c(NCc2ccccc2)n2c(nc3ccccc32)c1C#N [TCMDC-123759],74.35%
11,O=C(O)C(F)(F)F.c1cc(-c2ccc(CNCCCn3ccnc3)cc2)cc(-c2nc3ccccc3[nH]2)c1 [TCMDC-132541],99.24%
12,CC1=C(C(=O)OC(C)C)C(c2ccccc2Cl)C2=C(CC(c3ccccc3)CC2=O)N1 (centres unmarked) [TCMDC-125608],34.25%
13,CCCCCCNCCOc1ccc(-c2nc(-c3ccccc3)c(-c3ccccc3)[nH]2)cc1 [TCMDC-137684],76.06%
14,O=C1C(c2ccccc2)=C(Nc2cccc([N+](=O)[O-])c2)c2ccccc21 [TCMDC-125484],25.85%
15,CCOC(=O)NC1=NC(C)(C)N(OCCCOc2cc(Cl)c(Cl)cc2Cl)C(NC(=O)OCC)=N1 [TCMDC-131743],1.787%
16,O=C(Nc1ccc(Cl)cc1)c1ccc(CN2CCCN(Cc3ccsc3)CC2)cc1 [TCMDC-136415],6.883%
17,Cc1ccc(Nc2nc(C)cc(NC3CCN(C)CC3)n2)cc1 [TCMDC-133997],39.13%
18,Fc1ccc2nc(-c3cccc(-c4ccc(CN5CCCCC5)cc4)c3)[nH]c2c1 [TCMDC-133887],2.75%
19,CCOc1ccc2nc(N(CCCn3ccnc3)C(=O)C=Cc3cccs3)sc2c1 [TCMDC-124925],-19.53%
20,CCCNCc1ccc(-c2ccc(CN(CC3CCCO3)C(=O)C3CC(=O)c4ccccc43)cc2)nc1 (stereo not drawn) [TCMDC-141533],69.47%
21,COc1ccc(Nc2nc(NCc3cccc(NS(C)(=O)=O)c3)cc(-c3ccc(OC)cc3)n2)cc1 [TCMDC-133457],-11.45%
22,CCn1ncc2c(NC3CCOCC3)c(CNC(=O)c3ccnn3C)c(C)nc21 [TCMDC-136560],97.63%
23,CN1CCC(C(=O)N(Cc2ccc(-c3ccc(CNCCc4ccc(S(C)(=O)=O)cc4)cn3)cc2)Cc2cccc(F)c2)CC1 [TCMDC-141507],85.53%
